Measurements reported in ChEMBL document CHEMBL1961873, “Compounds: GSK PKIS; Assays: Nanosyn kinase panel” (2012).
“And” between values parts separate entries of the source, which are not always exact repeats. Equal entries are not always repeated.

Tests used:
[1] = biological target: T1, Inhibitor of nuclear factor kappa-B kinase subunit epsilon (Homo sapiens) (UniProt Q14164); conditions: at 1 µM;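 also: reported values are averaged percent inhibition figures against human IKKε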
T1 sequence (whole entry): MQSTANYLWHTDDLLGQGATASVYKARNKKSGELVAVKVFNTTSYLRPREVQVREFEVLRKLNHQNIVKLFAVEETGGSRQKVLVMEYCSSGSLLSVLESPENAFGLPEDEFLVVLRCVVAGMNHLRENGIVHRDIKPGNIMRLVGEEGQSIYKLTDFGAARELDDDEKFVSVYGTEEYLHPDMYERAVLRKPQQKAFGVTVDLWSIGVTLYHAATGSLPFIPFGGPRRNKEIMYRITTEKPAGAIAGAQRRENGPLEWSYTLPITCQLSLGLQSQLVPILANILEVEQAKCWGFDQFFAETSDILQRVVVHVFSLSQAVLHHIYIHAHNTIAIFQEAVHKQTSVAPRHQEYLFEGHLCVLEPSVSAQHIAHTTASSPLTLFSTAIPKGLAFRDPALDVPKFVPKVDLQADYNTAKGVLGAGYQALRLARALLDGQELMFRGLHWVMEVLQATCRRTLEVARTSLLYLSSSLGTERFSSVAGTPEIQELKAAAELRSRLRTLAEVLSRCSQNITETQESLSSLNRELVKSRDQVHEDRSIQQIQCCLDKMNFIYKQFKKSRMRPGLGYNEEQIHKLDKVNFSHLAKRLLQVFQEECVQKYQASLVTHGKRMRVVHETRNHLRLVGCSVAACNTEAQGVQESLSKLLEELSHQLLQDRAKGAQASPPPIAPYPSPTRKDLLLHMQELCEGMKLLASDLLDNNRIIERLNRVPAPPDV

[2] = biological target: T2, Serine/threonine-protein kinase Nek1 (Homo sapiens) (UniProt Q96PY6); conditions: at 0.1 µM
T2 sequence (whole entry): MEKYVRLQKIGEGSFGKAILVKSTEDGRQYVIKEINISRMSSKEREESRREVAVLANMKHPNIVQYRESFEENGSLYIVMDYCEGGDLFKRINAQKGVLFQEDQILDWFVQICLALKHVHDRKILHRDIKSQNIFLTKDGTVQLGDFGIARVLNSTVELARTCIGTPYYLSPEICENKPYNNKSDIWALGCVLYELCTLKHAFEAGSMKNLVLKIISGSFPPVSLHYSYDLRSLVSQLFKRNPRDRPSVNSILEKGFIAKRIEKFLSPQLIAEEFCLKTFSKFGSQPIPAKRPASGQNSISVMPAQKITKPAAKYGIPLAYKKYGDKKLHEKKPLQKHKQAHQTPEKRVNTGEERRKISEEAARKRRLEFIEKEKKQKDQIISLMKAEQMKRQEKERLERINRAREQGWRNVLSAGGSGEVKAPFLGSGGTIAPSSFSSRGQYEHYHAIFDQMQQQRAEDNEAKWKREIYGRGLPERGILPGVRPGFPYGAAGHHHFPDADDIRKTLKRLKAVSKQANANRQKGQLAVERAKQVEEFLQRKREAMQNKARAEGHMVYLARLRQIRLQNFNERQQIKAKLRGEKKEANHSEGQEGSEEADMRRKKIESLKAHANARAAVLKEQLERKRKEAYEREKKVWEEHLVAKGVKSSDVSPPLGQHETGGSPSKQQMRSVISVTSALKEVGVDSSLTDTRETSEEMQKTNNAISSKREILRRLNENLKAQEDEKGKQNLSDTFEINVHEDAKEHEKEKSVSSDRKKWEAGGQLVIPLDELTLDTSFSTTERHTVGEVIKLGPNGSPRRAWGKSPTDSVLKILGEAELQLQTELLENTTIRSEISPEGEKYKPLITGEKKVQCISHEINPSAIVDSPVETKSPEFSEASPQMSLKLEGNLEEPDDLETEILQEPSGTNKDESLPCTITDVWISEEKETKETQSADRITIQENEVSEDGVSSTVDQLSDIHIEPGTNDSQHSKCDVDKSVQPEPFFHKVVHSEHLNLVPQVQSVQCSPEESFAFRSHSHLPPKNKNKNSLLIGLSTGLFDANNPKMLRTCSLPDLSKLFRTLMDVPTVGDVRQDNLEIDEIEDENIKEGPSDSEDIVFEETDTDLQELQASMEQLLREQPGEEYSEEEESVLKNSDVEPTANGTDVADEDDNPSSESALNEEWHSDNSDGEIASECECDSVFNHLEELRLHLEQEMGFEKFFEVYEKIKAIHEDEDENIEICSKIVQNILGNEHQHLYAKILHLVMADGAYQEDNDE

[3] = biological target: T2, Serine/threonine-protein kinase Nek1 (Homo sapiens); conditions: at 1 µM
[4] = biological target: T3, Serine/threonine-protein kinase Nek2 (Homo sapiens) (UniProt P51955); conditions: at 0.1 µM
T3 sequence (whole entry): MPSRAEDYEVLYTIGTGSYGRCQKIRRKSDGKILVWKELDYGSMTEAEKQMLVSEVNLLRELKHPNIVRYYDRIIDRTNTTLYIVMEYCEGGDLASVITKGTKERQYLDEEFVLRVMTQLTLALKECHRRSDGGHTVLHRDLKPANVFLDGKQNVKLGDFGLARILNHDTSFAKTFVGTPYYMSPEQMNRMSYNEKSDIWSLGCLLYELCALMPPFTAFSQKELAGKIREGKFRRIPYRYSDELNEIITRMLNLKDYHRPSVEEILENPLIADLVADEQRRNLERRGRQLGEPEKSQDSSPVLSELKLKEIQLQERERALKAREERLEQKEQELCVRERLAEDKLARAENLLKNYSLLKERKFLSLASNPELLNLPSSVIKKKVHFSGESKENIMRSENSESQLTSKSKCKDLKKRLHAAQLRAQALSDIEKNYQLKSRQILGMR

[5] = biological target: T3, Serine/threonine-protein kinase Nek2 (Homo sapiens); conditions: at 1 µM
[6] = biological target: Serine/threonine-protein kinase Nek6 (Homo sapiens) (UniProt Q9HC98); conditions: at 0.1 µM
[7] = biological target: Serine/threonine-protein kinase Nek6 (Homo sapiens) (UniProt Q9HC98); conditions: at 1 µM
[8] = biological target: Serine/threonine-protein kinase Nek7 (Homo sapiens) (UniProt Q8TDX7); conditions: at 0.1 µM
[9] = biological target: Serine/threonine-protein kinase Nek7 (Homo sapiens) (UniProt Q8TDX7); conditions: at 1 µM
[10] = biological target: T4, Serine/threonine-protein kinase Nek9 (Homo sapiens) (UniProt Q8TD19); conditions: at 0.1 µM
T4 sequence (whole entry): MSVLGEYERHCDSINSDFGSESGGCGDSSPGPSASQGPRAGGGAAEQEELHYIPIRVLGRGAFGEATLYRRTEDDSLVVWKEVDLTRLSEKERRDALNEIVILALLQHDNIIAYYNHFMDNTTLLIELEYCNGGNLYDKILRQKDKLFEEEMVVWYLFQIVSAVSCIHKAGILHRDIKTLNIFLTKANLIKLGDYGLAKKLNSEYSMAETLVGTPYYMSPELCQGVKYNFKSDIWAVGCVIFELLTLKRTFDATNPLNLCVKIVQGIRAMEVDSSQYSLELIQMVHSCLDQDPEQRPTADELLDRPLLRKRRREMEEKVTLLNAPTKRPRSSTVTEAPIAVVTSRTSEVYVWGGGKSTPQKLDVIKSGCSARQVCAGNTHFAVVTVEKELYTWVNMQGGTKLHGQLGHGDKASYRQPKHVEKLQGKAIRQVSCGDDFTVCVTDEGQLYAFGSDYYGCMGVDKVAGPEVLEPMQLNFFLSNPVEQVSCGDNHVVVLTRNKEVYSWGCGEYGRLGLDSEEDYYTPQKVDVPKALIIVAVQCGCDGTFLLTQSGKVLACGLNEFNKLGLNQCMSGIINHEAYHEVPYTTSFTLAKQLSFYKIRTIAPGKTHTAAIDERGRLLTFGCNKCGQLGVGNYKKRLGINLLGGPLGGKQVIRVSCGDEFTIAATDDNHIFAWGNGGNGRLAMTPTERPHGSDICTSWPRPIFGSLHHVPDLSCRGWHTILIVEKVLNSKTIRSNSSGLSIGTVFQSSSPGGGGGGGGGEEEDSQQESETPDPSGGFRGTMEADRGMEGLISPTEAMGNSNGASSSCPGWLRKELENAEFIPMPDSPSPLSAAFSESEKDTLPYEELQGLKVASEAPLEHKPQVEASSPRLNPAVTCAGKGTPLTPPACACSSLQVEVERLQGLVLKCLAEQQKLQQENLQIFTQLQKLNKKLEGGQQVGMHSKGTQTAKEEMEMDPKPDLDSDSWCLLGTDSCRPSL

[11] = biological target: T4, Serine/threonine-protein kinase Nek9 (Homo sapiens); conditions: at 1 µM
[12] = biological target: Serine/threonine-protein kinase PLK1 (Homo sapiens) (UniProt P53350); conditions: at 0.1 µM
[13] = biological target: Serine/threonine-protein kinase PLK1 (Homo sapiens) (UniProt P53350); conditions: at 1 µM
[14] = biological target: T5, Dual specificity protein kinase TTK (Homo sapiens) (UniProt P33981); conditions: at 0.1 µM
T5 sequence (whole entry): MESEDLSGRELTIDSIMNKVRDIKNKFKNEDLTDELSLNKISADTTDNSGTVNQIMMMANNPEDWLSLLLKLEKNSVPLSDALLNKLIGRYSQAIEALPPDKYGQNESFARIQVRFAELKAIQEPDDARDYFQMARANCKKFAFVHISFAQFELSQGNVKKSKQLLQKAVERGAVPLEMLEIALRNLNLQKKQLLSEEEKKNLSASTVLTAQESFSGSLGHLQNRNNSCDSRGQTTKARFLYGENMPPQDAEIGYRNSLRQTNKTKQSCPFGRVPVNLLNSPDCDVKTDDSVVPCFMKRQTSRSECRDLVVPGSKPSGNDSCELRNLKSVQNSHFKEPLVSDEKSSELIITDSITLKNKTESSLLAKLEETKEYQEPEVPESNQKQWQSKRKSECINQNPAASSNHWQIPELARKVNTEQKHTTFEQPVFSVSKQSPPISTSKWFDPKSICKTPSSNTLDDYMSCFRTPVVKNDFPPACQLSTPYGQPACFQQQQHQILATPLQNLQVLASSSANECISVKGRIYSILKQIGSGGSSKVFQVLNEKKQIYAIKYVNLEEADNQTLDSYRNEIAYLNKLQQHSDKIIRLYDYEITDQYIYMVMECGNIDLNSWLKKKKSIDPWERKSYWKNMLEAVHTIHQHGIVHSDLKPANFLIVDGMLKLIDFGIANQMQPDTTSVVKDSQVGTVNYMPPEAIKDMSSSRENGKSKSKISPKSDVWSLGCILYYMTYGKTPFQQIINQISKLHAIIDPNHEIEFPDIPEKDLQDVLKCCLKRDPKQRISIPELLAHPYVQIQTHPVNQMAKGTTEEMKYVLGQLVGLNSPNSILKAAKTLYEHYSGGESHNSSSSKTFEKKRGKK

[15] = tested on: T6, Receptor-type tyrosine-protein kinase FLT3 (Homo sapiens), P36888 [D835Y]; conditions: at 1 µM
T6 sequence (whole entry): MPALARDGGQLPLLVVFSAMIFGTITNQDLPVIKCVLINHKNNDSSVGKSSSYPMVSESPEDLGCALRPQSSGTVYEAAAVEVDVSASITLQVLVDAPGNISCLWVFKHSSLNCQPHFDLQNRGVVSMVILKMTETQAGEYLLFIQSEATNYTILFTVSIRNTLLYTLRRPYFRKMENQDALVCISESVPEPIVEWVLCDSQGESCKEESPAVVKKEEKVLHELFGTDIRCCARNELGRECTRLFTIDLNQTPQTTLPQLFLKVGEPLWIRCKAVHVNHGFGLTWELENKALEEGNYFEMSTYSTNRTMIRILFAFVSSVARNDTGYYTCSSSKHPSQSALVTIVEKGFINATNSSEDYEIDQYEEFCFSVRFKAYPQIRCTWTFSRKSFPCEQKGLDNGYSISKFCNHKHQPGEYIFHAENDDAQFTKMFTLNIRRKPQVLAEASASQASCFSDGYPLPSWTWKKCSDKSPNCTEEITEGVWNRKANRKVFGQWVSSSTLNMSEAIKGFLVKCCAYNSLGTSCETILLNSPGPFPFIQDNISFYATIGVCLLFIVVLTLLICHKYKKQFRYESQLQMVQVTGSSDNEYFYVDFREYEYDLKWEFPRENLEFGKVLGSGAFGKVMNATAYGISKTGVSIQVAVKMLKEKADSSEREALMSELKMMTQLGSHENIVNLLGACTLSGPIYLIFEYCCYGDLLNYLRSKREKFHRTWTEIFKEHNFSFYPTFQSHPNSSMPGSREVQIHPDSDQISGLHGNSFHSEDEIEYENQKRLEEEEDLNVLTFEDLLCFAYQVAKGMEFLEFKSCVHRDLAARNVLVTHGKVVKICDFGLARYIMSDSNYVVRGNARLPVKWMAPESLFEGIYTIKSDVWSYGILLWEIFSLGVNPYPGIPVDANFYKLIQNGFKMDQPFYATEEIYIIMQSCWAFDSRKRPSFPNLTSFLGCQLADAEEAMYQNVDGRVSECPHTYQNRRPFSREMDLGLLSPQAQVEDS

[16] = biological target: Vascular endothelial growth factor receptor 3 (Homo sapiens) (UniProt P35916); conditions: at 0.1 µM
[17] = biological target: Vascular endothelial growth factor receptor 3 (Homo sapiens) (UniProt P35916); conditions: at 1 µM
[18] = biological target: Macrophage colony-stimulating factor 1 receptor (Homo sapiens) (UniProt P07333); conditions: at 0.1 µM
[19] = biological target: Macrophage colony-stimulating factor 1 receptor (Homo sapiens) (UniProt P07333); conditions: at 1 µM
[20] = biological target: Tyrosine-protein kinase Fyn (Homo sapiens) (UniProt P06241); conditions: at 0.1 µM
Chain of Tyrosine-protein kinase Fyn (Homo sapiens) (P06241 2-537 limits assumed): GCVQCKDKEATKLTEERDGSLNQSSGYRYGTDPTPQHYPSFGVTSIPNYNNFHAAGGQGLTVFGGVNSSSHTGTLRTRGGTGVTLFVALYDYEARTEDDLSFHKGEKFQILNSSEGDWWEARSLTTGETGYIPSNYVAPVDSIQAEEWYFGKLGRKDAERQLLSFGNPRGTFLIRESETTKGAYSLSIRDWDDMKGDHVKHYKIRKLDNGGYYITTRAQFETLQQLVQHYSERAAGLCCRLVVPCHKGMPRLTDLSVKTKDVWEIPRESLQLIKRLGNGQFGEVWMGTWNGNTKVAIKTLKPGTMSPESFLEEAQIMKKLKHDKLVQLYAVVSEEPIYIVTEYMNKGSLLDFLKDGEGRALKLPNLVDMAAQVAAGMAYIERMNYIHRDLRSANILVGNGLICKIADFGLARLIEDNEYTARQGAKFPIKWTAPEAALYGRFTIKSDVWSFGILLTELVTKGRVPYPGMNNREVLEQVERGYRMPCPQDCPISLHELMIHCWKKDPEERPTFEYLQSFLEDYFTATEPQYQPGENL

Chain of Serine/threonine-protein kinase Nek7 (Homo sapiens) (Q8TDX7 whole entry, looked up): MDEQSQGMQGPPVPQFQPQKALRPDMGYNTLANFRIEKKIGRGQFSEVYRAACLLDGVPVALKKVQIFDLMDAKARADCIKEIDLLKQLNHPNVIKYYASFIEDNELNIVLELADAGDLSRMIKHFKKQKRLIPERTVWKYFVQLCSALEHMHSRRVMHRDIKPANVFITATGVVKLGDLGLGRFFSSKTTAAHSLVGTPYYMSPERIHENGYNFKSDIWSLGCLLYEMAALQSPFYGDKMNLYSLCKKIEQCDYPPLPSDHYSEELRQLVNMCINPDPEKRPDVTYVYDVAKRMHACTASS
Chain of Serine/threonine-protein kinase Nek6 (Homo sapiens) (Q9HC98 whole entry): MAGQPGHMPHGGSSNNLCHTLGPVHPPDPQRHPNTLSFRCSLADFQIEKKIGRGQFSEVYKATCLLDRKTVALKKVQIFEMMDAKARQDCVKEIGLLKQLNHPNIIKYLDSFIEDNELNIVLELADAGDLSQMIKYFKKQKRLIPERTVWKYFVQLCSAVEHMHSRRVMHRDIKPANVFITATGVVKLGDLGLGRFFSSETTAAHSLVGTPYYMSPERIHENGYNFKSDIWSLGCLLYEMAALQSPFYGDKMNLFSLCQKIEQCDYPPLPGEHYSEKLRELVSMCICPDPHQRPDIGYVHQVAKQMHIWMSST
Chain of Vascular endothelial growth factor receptor 3 (Homo sapiens) (P35916 whole entry): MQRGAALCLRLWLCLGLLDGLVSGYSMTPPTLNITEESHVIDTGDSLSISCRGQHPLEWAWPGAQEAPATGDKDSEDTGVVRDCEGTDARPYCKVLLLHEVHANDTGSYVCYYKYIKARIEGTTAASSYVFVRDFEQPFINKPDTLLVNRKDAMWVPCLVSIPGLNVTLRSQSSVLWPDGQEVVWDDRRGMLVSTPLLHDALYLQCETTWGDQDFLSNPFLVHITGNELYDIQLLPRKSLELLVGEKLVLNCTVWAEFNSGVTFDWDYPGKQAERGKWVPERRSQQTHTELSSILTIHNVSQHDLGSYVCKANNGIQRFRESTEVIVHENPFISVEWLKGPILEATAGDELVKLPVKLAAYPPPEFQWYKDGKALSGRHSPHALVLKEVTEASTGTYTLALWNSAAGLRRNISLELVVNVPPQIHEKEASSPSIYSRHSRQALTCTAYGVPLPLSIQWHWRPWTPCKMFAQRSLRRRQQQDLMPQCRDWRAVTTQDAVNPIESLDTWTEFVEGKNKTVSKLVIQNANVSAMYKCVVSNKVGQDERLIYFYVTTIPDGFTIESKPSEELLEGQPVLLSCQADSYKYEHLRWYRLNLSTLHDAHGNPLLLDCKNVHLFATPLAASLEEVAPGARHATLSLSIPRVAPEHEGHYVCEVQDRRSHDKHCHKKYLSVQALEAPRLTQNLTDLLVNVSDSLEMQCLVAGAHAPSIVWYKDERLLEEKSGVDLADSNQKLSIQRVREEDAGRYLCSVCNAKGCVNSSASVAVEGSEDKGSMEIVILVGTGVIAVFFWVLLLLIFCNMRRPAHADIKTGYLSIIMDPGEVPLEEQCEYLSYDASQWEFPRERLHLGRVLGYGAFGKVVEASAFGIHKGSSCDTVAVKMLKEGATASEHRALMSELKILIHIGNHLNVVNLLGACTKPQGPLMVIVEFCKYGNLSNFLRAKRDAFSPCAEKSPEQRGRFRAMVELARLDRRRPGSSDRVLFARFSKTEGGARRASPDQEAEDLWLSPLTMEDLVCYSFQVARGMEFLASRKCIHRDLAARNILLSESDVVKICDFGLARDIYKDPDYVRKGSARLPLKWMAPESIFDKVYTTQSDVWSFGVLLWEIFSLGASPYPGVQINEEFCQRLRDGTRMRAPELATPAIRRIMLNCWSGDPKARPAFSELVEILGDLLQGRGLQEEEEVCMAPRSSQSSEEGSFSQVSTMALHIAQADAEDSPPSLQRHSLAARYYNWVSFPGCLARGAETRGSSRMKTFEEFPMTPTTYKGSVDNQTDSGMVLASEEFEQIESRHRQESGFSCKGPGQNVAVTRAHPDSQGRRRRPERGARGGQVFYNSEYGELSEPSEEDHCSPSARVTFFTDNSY
Chain of Serine/threonine-protein kinase PLK1 (Homo sapiens) (P53350 whole entry): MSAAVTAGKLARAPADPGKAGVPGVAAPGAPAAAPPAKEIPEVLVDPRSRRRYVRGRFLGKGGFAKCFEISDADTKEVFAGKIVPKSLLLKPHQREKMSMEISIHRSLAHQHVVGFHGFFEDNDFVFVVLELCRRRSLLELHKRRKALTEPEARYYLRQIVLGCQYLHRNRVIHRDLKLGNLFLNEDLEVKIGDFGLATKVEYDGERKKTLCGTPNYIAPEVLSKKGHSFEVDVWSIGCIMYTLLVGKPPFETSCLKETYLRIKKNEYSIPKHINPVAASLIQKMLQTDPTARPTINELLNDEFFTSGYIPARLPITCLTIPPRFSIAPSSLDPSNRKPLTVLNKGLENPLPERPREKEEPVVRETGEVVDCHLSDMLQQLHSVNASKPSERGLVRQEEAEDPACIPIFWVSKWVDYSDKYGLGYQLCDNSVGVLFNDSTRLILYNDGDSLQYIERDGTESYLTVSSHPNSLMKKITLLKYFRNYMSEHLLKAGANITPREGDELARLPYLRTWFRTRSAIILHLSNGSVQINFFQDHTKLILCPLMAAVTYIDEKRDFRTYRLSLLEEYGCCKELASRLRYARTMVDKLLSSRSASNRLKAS
Chain of Macrophage colony-stimulating factor 1 receptor (Homo sapiens) (P07333 whole entry): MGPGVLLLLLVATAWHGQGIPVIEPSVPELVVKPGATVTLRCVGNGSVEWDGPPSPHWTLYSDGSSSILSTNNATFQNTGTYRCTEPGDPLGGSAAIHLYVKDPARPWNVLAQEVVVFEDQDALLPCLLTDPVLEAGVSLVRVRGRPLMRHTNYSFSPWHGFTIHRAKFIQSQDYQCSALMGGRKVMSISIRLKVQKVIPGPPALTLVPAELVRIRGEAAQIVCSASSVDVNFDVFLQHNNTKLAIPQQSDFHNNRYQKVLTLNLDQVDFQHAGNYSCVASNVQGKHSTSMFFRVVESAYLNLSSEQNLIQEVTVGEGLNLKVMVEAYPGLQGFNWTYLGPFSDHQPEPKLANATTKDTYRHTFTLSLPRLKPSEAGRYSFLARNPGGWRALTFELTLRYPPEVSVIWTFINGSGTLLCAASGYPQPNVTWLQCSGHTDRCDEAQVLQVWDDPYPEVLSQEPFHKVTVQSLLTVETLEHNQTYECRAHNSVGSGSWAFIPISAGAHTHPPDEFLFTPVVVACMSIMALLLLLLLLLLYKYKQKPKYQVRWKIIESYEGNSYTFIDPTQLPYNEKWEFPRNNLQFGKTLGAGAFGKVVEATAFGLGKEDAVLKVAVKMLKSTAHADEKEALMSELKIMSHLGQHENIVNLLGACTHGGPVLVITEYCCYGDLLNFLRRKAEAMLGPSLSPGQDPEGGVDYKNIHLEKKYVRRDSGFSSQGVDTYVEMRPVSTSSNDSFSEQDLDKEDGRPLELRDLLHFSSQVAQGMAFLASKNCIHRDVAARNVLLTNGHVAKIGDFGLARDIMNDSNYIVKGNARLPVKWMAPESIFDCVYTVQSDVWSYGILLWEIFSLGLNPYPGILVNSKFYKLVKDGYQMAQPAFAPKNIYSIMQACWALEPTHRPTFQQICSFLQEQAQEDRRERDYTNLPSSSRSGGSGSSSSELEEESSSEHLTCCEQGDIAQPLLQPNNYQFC

SMILES	inhibition [1]	inhibition [2]	inhibition [3]	inhibition [4]	inhibition [5]	inhibition [6]	inhibition [7]	inhibition [8]	inhibition [9]	inhibition [10]	inhibition [11]	inhibition [12]	inhibition [13]	inhibition [14]	inhibition [15]	inhibition [16]	inhibition [17]	inhibition [18]	inhibition [19]	inhibition [20]
Cc1cc(O)cc(C)c1/C=C/c1cncc(C(N)=O)c1	91.3%	1.8%	2.95%	3.02%	1.69%	3.18%	1.92%	4.15%	3.89%	5.2%	0.49%	2.01%	1.27%	4.3%	2.14%	1.77%	0.45%	5.27%	31.3%	5.86%
CS(=O)(=O)Nc1ccc(-c2cc(-c3ccccc3)cc(C(N)=O)c2N)cc1	1.3%	1.84%	1.25%	4.07%	2.73%	1.42%	-0.5%	1.35%	6.39%	2.67%	1.82%	0.78%	3.05%	3.79%	-1.74%	11.7%	14.7%	1.42%	9.05%	1.39%
Nc1nonc1-c1nc2cnccc2n1C1CC1	11.3% and 10.2%	1.72% and 1.48%	6.39% and 2.72%	5.51% and 2.84%	4.67% and 4.04%	3.25% and -0.01%	-0.06% and 2.15%	3.77% and 4.5%	2.89% and 3.28%	8.67% and 3.36%	1.51% and 3.66%	3.84% and 2.82%	5.97% and 4.56%	5.61% and 5.02%	7.78% and 5.95%	5.27% and -4.56%	21.9% and 17.5%	3.87% and 1.25%	10.1% and 8.4%	1.35% and -1.92%
